According to PubChem BioAssay AID720664 (National Center for Advancing Translational Sciences (NCATS), 2013):
Inconclusive results are not listed. A call without a number means that no potency is given here. Calls of active or inactive are those of the source. Calls follow the shape of the dose curve; as a rule, active = well fitted inhibition curve with a large enough effect; inconclusive = small, poorly fitted or top-dose-only effect; inactive = flat fitted curve, though single readings scatter.

target: Galactokinase (Homo sapiens) (UniProt P51570); assay: qHTS for Inhibitors of Human Galactokinase (GALK): SAR round 3; conditions: ADP detection luminescence, 1 h; series mostly up to 57.5 µM
Sequence (P51570 whole entry, looked up): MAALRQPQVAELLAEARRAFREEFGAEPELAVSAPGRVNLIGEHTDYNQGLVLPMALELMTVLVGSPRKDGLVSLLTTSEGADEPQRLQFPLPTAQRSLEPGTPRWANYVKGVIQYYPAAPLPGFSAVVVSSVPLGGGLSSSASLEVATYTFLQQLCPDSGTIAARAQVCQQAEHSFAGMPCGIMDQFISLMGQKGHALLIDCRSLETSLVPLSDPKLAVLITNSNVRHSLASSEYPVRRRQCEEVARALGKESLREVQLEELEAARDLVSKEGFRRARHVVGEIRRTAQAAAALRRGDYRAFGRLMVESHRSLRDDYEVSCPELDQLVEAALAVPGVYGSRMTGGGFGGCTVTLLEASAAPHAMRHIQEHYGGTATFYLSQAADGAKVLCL
How it was run: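 Cherry-picked actives were retested in quantitative dose format against 5 nM human galactokinase, using 100 µM galactose and 35 µM ATP at pH 8.0 (HEPES, MgCl2, NaCl). After 1 h at room temperature, product was quantified by luminescence.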

| SMILES | Potency |
| --- | --- |
| Nc1ncc(S(=O)(=O)N2CCOCC2)s1 | inactive |
| O=C1CCCC2=C1C(c1[nH]ncc1Cl)N=C(Nc1cccnc1)N2 (centres undefined) | inactive |
| O=C1CCCC2=C1C(c1cccc(F)c1)N=C(Nc1nc3ccccc3o1)N2 (centres undefined) | inactive |
| Cc1nc(Nc2nc3ccccc3o2)nc2c1CCCC2 | inactive |
| O=C1CCCC2=C1C(c1[nH]ncc1Cl)NC(=NCc1ccccn1)N2 (centres undefined) | inactive |
| O=C1CCCC2=C1C(c1[nH]ncc1Cl)NC(=NCc1ccoc1)N2 (centres undefined) | inactive |
| CC1=C(C(=O)Nc2nc3ccccc3s2)C2(CCCC2)N=C(Nc2nc3ccccc3o2)N1 | inactive |
| O=C1CCCC2=C1C(c1[nH]ncc1Cl)NC(=NCc1ncc[nH]1)N2 (centres undefined) | inactive |
| COc1cccc(C2N=C(Nc3nc4ccccc4o3)NC3=C2C(=O)CCC3)c1 (centres undefined) | inactive |
| O=C1CCCC2=C1C(c1cccnc1Br)N=C(Nc1nc3ccccc3o1)N2 (centres undefined) | inactive |
| Cc1cc(NC2=NC(c3[nH]ncc3Cl)C3=C(CCCC3=O)N2)no1 (centres undefined) | inactive |
| O=C1CCCC2=C1C(c1[nH]ncc1Cl)N=C(Nc1nccs1)N2 (centres undefined) | inactive |
| O=C1C2=C(CN1Cc1ccccc1)NC(Nc1nc3ccccc3o1)=NC2c1ccccc1Cl (centres undefined) | inactive |
| O=C1CCCC2=C1C(c1[nH]ncc1Cl)N=C(Nc1nc3cc(F)ccc3o1)N2 (centres undefined) | inactive |
| O=C1CCCC2=C1C1(CCCC1)N=C(Nc1nc3ccccc3o1)N2 | inactive |
| Cn1c(NC2=NC3(CCCC3)C3=C(CCCC3=O)N2)nc2ccccc21 | inactive |
| O=C1CCCC2=C1C(c1[nH]ncc1Cl)N=C(Nc1ccccc1)N2 (centres undefined) | inactive |
| CC1=C(C(=O)Nc2nncs2)C(c2[nH]ncc2Cl)N=C(Nc2nc3ccccc3o2)N1 (centres undefined) | 12.2 µM (active) |
| O=C1CCCC2=C1[C@@]1(CCC(c3ccccc3)C1)N=C(Nc1nc3ccccc3o1)N2 (some centres undefined) | inactive |
| CCC1CCC2(C1)N=C(Nc1nc3ccccc3o1)NC1=C2C(=O)CCC1 (centres undefined) | inactive |

| SMILES | Potency |
| --- | --- |
| O=C1CCCC2=C1C1(CCCC1)N=C(Nc1nc3cc(Cl)ccc3o1)N2 | inactive |
| O=C1CCCC2=C1C(c1cccnc1Cl)N=C(Nc1nc3ccccc3o1)N2 (centres undefined) | inactive |
| CN1C(=O)NC(c2ccccc2Cl)C2=C1CCCC2=O (centres undefined) | inactive |
| CC1=C(C(=O)N(C)c2ccccc2C)C(c2ccccc2Br)N=C(Nc2nc3ccccc3o2)N1 (centres undefined) | inactive |
| COc1ccc2oc(NC3=NC(c4[nH]ncc4Cl)C4=C(CCCC4=O)N3)nc2c1 (centres undefined) | inactive |
| COc1ccc(C2N=C(Nc3nc4ccccc4o3)NC3=C2C(=O)CCC3)cc1 (centres undefined) | inactive |
| COc1ccccc1NC(=O)C1=C(C)NC(Nc2nc3ccccc3o2)=NC1c1ccccc1Br (centres undefined) | inactive |
| O=C1CCCC2=C1C(c1ccccc1I)N=C(Nc1nc3ccccc3o1)N2 (centres undefined) | 6.11 µM (active) |
| O=C1CC(c2ccccc2)CC2=C1C1(CCCCC1)N=C(Nc1nc3ccccc3o1)N2 (centres undefined) | inactive |
| Cc1nc(NC2=NC(c3ccccc3Cl)C3=C(CCCC3=O)N2)oc1C (centres undefined) | inactive |
| O=C1CCCC2=C1C(c1[nH]ncc1Cl)NC(=NCc1ccco1)N2 (centres undefined) | inactive |
| O=C1CCCC2=C1C(c1[nH]ncc1Cl)NC(=NCc1ccncc1)N2 (centres undefined) | inactive |
| O=C1CCCC2=C1C(c1[nH]ncc1Cl)N=C(Nc1nc3cc([S+](=O)([O-])N4CCCC4)ccc3o1)N2 (centres undefined) | inactive |
| O=C1CCCC2=C1C(c1[nH]ncc1Cl)N=C(Nc1nc3c(Cl)cccc3o1)N2 (centres undefined) | inactive |
| CC1=C(C(=O)Nc2noc3ccccc23)C2(CCCC2)N=C(Nc2nc3ccccc3o2)N1 | inactive |
| O=C1CCCC2=C1C(c1c(Cl)cccc1Cl)N=C(Nc1nc3ccccc3o1)N2 (centres undefined) | inactive |
| CC1(C)CC(=O)C2=C(C1)NC(Nc1nc3ccccc3o1)=NC21CCCC1 | inactive |
| CC1=C(C(=O)NC2CC2)C(c2nn(C)cc2Cl)N=C(Nc2nc3ccccc3o2)N1 (centres undefined) | inactive |
| CNC(=O)C1=C(C)NC(Nc2nc3ccccc3o2)=NC12CCCC2 | inactive |
